Molecules are shown by their SMILES. Results filed as inconclusive are left out. Unmarked numbers belong to inactive results. The source made the active and inactive calls. Calls follow the shape of the dose curve; as a rule, active = well fitted activation curve with a large enough effect; inconclusive = small, poorly fitted or top-dose-only effect; inactive = no such curve, though single readings can be large or run the other way.
Potency is read from the fitted curve at half-maximal effect.

A short description of the first assay: Activators of T cell receptors: Hit Validation. As to activation: 0% is about no effect. The settings on record: primary human leukocytes, cytokine release by HTRF, 48 h. From the text: Normally activation of naive T cells requires two signals. 1. A signal through the T cell receptor (TCR) which provides antigen specificity to the response. 2. Signals through co-stimulatory molecules, which are necessary for proliferation, survival and cytokine production. In the absence of co-stimulatory signals T cells are not effectively activated, and may even be rendered anergic or unresponsive to subsequent signaling. This lack of costimulation has been shown in multiple model systems to be a major factor in the limited strength and effectiveness of anti-tumor T cell responses. The goal of this project is to identify small molecule compounds that will stimulate T cell activation in the presence of TCR signaling but in the absence of co-stimulatory signals, thereby allowing activation of naive T cells in the absence of co-stimulation. Identification of such compounds would have clear experimental and clinical applications in instances where desirable antigen-specific immune responses are not generated due to a lack of co-stimulation, for example in the generation of anti-tumor responses.
In collaboration between the National Cancer Institute and NIH Chemical Genomics Center, a high-throughput amenable screen was developed to discover small molecules that co-stimulate and activate human T cell receptors. The screen will be carried out using a novel homogeneous time resolved fluorescence energy transfer (HTRF) assay to measure production of the cytokine IL-2 by activated T cells and will be tested against the NIH Molecular Libraries Small Molecule Repository (MLSMR). This is the same assay tested against the hits identified in the primary screen.
NIH Chemical Genomics Center [NCGC]
NIH Molecular Libraries Probe Centers Network [MLPCN]
Assay Submitter (PI): Richard Hodes, National Cancer Institute, NIH
Primary human leukocytes are incubated with a-CD3 beads and compounds for 48 hr. The amount of secreted IL-2 is then assayed with a HTRF IL-2 kit. The presence of IL-2 cytokine captures the detection reagents and brings the a-IL-2-K and a-IL-2-d2 into close proximity. Upon excitation with 320nm light, the europium cryptate is capable of transferring energy to acceptor molecules within close proximity, resulting in acceptor molecule emission at 665nm.
Background: Time-resolved FRET reads energy transfer from a long-lived donor to a nearby acceptor.
For the compound `C=C(C)[C@@]12OC3(c4ccccc4)O[C@@H]1C1[C@@H]4O[C@]4(CO)[C@@H](O)[C@]4(O)C(=O)C(C)=C[C@H]4[C@@]1(O3)[C@H](C)[C@H]2OC(=O)/C=C/C=C/c1ccccc1` (stereo not given in full), the Potency is 0.002 µM (active).

Take `CN(C)c1ccc(/C=C/c2cc[n+](C)c3ccccc23)cc1`: the Potency was 7.91 µM (active).

Still in this assay, the particulars now being: primary human leukocytes, cytokine release by HTRF, 48 h; TCR-stimulated with anti-CD3 beads.
As to `CN(C)c1ccc(/C=C/c2cc[n+](C)c3ccccc23)cc1`, the Potency is 6.28 µM (active).

Staying with this assay, now noted: primary human leukocytes, cytokine release by HTRF, 48 h; at 46.1 µM (top of the series).
`C#C[C@]1(O)CC[C@H]2[C@@H]3CCC4=CC(=O)CC[C@]4(C)[C@H]3CC[C@@]21C`: the activation is -6.05%.

In the case of `COc1ccc(N/N=C/c2c(O)n(-c3ccc(C)c(C)c3)c(=O)[nH]c2=O)cc1`, the activation is 11.6%.

Turning to `COc1ccc(/C=C/C(=O)c2c(O)n(CCC3=CCCCC3)c(=O)[nH]c2=O)cc1`, the activation is 2.49%.

For the compound `CCC(C)n1c(O)c(C=NC(C)c2ccccc2)c(=O)[nH]c1=S` (stereo not given), the activation is 6.34%.

The assay is the same for the next values; noted with them: primary human leukocytes, cytokine release by HTRF, 48 h; at 46.1 µM (top of the series); TCR-stimulated with anti-CD3 beads.
For `Nc1cc(Cl)cc(Cl)c1`, the activation is -3.76%.

Turning to `Cc1ccc(OC(F)F)c(N2C(=O)C3C4CCC(O4)C3C2=O)c1` (stereo not given), the activation was -0.91%.

With `CC(C)[C@]12CC(=O)[C@H](C)[C@H]1C2`, the activation was -2.87%.
